Screens as filed in PubChem.
TDP1 cell noCPT – qHTS for Inhibitors of human tyrosyl-DNA phosphodiesterase 1 (TDP1): qHTS in cells in absence of CPT. DT40 Tdp1-/- hTDP1 cells, no CPT, ATP luminescence, 48 h. Potency, µM (highest dose often 46.2 µM), for inactives: at the top dose activity change, negative = growth inhibition, most hits filed as inhibitors. hit rate 15% among 420,000. AID 686978, 2013; further: potency means the concentration at half of the fitted maximal effect; nearly all actives have a fitted effect of over 55% in size
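A cellular qHTS used chicken DT40 cells lacking endogenous Tdp1 but carrying stably transfected human TDP1. Compounds were applied without camptothecin, and cell growth kinetics were judged by ATP-dependent luminescence after ≥48 hr.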
HT1080NT lethal – kills 2HG-producing HT-1080-NT fibrosarcoma cells; Potency, µM (doses to about 46.1 µM), for the others: at the highest dose activity, negative = less viability, most hits filed as cytotoxic; AID 686970; HT-1080-NT fibrosarcoma viability, CellTiter-Glo ATP luminescence, 48 h; hit rate 1.6% among 360,000;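 further: NT is the 2HG producing partner of a matched IDH1 knockdown line; potency means the concentration at half of the fitted maximal effect; 0% = DMSO-treated cells and -100% = media-only wells without cells; nearly all actives have a fitted effect of over 55% in size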
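Compounds were tested in concentration-response format on HT-1080-NT cells for 48 hours at 37 degrees C. Cell viability came from CellTiter-Glo luminescence; curves were classified by r2, response magnitude and activity.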
ELG1 repair inh – inhibitors of ELG1-dependent DNA repair in HEK293T cells; HEK293T ELG1-luciferase reporter, luminescence, 16 h; DNA damage induced by 5-fluorouridine; Potency, µM (doses to about 46.1 µM), for inactives: at the highest dose activity change, negative = inhibition, usual class: inhibitors; hit rate 2.3% among 330,000; further: potency means the concentration at half of the fitted maximal effect; nearly all actives have a fitted effect of over 55% in size
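Step one: seed 2,000 cells per well. Step two: pin-transfer compound or DMSO alongside 5-fluorouridine. Step three: incubate 16 hr, 37 °C, 5% CO2. Step four: add ONE-Glo, wait 30 min, read luminescence.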
IL1B secr inh – blocks inflammasome-driven IL-1 beta release; THP-1 LPS/ATP IL-1B secretion, AlphaLISA, 16 h; active compounds read low; activity change, % at 57.5 µM; hit rate 4.7% among 360,000; AID 743279; in the data active means activity change below about -50%; inconclusive means mostly about -30% to -49%
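THP-1 cells pretreated 1 hr with compounds (up to 57.5 uM final), then stimulated with LPS (250 ng/mL final) plus ATP (1.25 mM final); secreted IL-1B measured by AlphaLISA after 16 hr, decreased signal indicating inhibition.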
DT40 TDP1 CPT – DT40-hTDP1 cell growth loss with CPT; Potency, µM (titrated, usually from 46.2 µM), without a hit: top-dose activity change, negative = growth inhibition, hits mostly inhibitors; AID 686979; chicken DT40 Tdp1-/-;hTDP1 cells + 20 nM CPT, ATP luminescence, 48 h; hit rate 12% among 420,000; further: potency means the concentration at half of the fitted maximal effect; nearly all actives have a fitted effect of over 55% in size
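Chicken DT40 Tdp1-/- cells complemented with human TDP1, 400 cells/well, exposed to compounds plus 20 nM camptothecin for at least 48 h at 37 C; viability read as ATP content by CellTiter-Glo luminescence.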
HT1080 IDH1KD tx – kills HT-1080 cells with IDH1 knockdown | HT-1080 IDH1 knockdown viability, ATP luminescence, 48 h | Potency, µM (series often up to 46.1 µM), for the others: top-dose activity, negative = toxicity, hits mostly cytotoxic | hit rate 2% among 360,000;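 further: potency means the concentration at half of the fitted maximal effect; 0% = DMSO wells and -100% = cell-free medium wells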
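IDH1KD HT-1080 cells, 750/well, RPMI + 5% FBS; compound pinned after 2 h settling; 48 h, 37 °C; CellTiter-Glo luminescence; % activity normalised to DMSO and no-cell wells; curves fitted, classed by r2 and efficacy.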
* hit, by the source's call; i = inactive; ? = inconclusive; / = not tested or not shown. Rows were chosen to be rich in hits. Some 19% of all compounds tested hit in one or more screens of this group. Unless noted, the call rests on the fitted dose curve; in most records, active means well fitted curve in the direction sought with a large enough effect; inconclusive means small, poorly fitted or top-dose-only effect, or another doubt; inactive means no such curve, though single readings can be large; an effect the other way counts as inactive or inconclusive. Unless noted, on the % scale 0 is the no-effect control and ±100 the full control effect.

SMILES	TDP1 cell noCPT	HT1080NT lethal	ELG1 repair inh	IL1B secr inh	DT40 TDP1 CPT	HT1080 IDH1KD tx
Cc1nc(Nc2ccccc2Br)c2nnn(Cc3ccccc3)c2n1	?	-3%	-1%	-16	?	-7%
COc1ccc(-c2n[nH]c(=S)n2-c2ccc(C)cc2)cc1	?	-1%	3%	-23	?	-5%
COc1ccccc1-n1c(C)c(C(=O)O)c2cc(OC)c3ccccc3c21	9%	5%	-3%	36	12%	11%
O=C(CN1CCOCC1)Nc1ccc(NC(=O)c2ccccc2F)cc1	-17%	24%	6%	21	-11%	5%
BrC(/C=N/Nc1nc(N2CCOCC2)nc(N2CCOCC2)n1)=C/c1ccccc1	21µM*	-6%	12µM*	?	16µM*	-11%
CCOc1ccc(OCC)c(NC(=O)C2CCN(S(=O)(=O)c3c(C)[nH]c(=O)[nH]c3=O)CC2)c1	?	-2%	12%	11	18µM*	0%
CCOc1ccc(C2=NNC(c3cccs3)=Nc3ccc(OC)cc32)cc1	-26%	-18%	?	-23	-8%	-4%
COc1cc2c(cc1OC)C(NC(=O)C(F)(F)F)CNC2=O (stereo not given)	?	1%	12µM*	-1	?	9%
COc1ccc(OC)c(Nc2ncnc3ccc(Br)cc23)c1	?	-7%	?	25	?	-1%
CCN1C(=NCC(C)C)N[C@@H](c2cccc(C(F)(F)F)c2)C(C(=O)OC)=C1C	21µM*	-14%	8%	?	?	-10%
COc1ccc(N2CCN(C(=O)c3oc4ccccc4c3NC(=O)Cc3ccc(OC)c(OC)c3)CC2)cc1	0%	-1%	?	-27	?	-3%
CNc1c([N+](=O)[O-])cnn1-c1ccccn1	1%	8%	13%	13	15%	21%
CCc1ccc(OCC2c3cc(OC)c(OC)cc3CCN2C(=O)COc2ccccc2)cc1 (stereo not given)	16µM*	/	/	/	?	/
CCOc1ccc(NC(=O)c2cc(=O)[nH]c3ccccc23)cc1	0%	-6%	9%	7	?	-5%
COCCNC(=O)C1(C)CCCN(C(=O)c2cc(C)oc2C)C1 (stereo not given)	7%	7%	/	3	3%	24%
COc1ccc(C(=O)c2oc3ccccc3c2NC(=O)COc2cccc(C)c2C)cc1	-2%	/	/	/	6%	/
c1ccc(CN(Cc2cccs2)C(c2cccs2)c2nnnn2C2CCCC2)cc1 (stereo not given)	18µM*	-16%	-12%	-6	?	-15%
CN1CCN(c2ccc(-c3cccc(NC(=O)COc4ccc(Cl)cc4)c3)nn2)CC1	?	0%	?	-70*	?	-12%
O=C(Nc1ccccc1C(F)(F)F)N1CCN(c2ccc3nncn3n2)CC1	-26%	0%	0%	0	9%	1%
O=C(c1ccc2c(c1)OCO2)N(Cc1ccco1)C1(C(=O)NC2CCCCC2)CCCCC1	16µM*	-10%	?	0	12µM*	-21%
Cc1ccc(NS(=O)(=O)c2ccc(C(=O)NCc3cccnc3)cc2)cc1	15µM*	0%	?	18	?	-8%
CCc1ccc(-c2csc(-c3cc4cc(Br)ccc4oc3=O)n2)cc1	-23%	/	/	/	-15%	/
O=C(CCl)N1c2ccccc2Sc2ccc3ccccc3c21	2.3µM*	18µM*	/	-104*	3.7µM*	?
O=C(Cc1ccccc1)Nc1ccc(NC(=O)C2CCCCC2)nc1	-4%	10%	5.2µM*	-7	-13%	0%
Cc1ccc2nc(NS(=O)(=O)c3ccc(Cl)cc3)c(Nc3ccc(C(=O)O)cc3)nc2c1	-4%	/	/	/	6%	/
SMILES	TDP1 cell noCPT	HT1080NT lethal	ELG1 repair inh	IL1B secr inh	DT40 TDP1 CPT	HT1080 IDH1KD tx
N=c1oc2cc(O)ccc2cc1C(=O)Nc1ccc(Br)cc1	?	?	?	-90*	?	?
CC1CCC(NC(=O)c2cc(Cl)nc3ccccc23)CC1 (stereo not given)	-24%	5%	?	31	0%	8%
Cc1ccc(CN2C(=O)/C(=C3\SC(N4CCOCC4)=NC3=O)c3cc(Br)ccc32)cc1	/	/	0%	/	/	/
CCn1ncc(Br)c1C(=O)Nc1c(C)nn(Cc2c(F)c(F)c(F)c(F)c2F)c1C	?	-1%	-2%	i	16µM*	-24%
CC(C)(C)c1ccc(C(=O)NCC(=O)OCC(=O)N2CCCC2)cc1	2%	0%	15%	-6	-14%	-1%
c1ccc(CN(Cc2ccccc2)C(c2ccnc3ccccc23)c2nnnn2-c2ccc3c(c2)OCCO3)cc1 (stereo not given)	23µM*	-14%	/	21	?	-21%
Cc1cccc(C)c1NC(=O)CN(C)C(=O)CN1C(=O)NC(C)(C)C1=O	20%	1%	19%	3	-13%	6%
COc1cccc(/C=N/NC(=O)c2ccoc2C)c1O	0.73µM*	?	?	263	3.3µM*	9.2µM*
CCOC(=O)c1c(NC(=O)CSc2cn(CCNC(=O)c3ccc(OC)c(OC)c3)c3ccccc23)sc2c1CCCC2	2.9µM*	/	/	/	7.3µM*	/
O=C(NCCOc1ccc(Cl)cc1)c1ccc2c(c1)OCCO2	-28%	-1%	?	-9	-3%	-4%
Cc1cc(Cl)ccc1NC(=O)CCn1nc(C)c2c(C)n(-c3ccccc3)nc2c1=O	-23%	/	/	/	?	/
Cc1ccc(C(=O)NNC(=O)COc2ccc(Cl)cc2C)o1	?	6%	?	-54*	?	2%
CCCCCCc1ccc(N2C[C@H](CCCCC)[C@@H](CC(=O)NCc3ccc(OC)cc3)C2=O)cc1	13µM*	7%	-5%	-5	?	6%
O=C(Cc1csc(-c2ccccc2)n1)NCc1ccc(F)cc1	-13%	-16%	6%	2	4%	-19%
C[C@H](CO)NC(=O)c1nc[nH]c1C(=O)N[C@@H](C)c1ccccc1	?	0%	/	10	?	1%
O=C(NC12CC3CC(CC(C3)C1)C2)N1CCN(S(=O)(=O)c2ccc(Cl)cc2)CC1	23µM*	-7%	0%	-3	18µM*	-3%
Cc1cccc(C)c1-n1nnnc1C(c1ccnc2ccccc12)N(Cc1ccccc1)Cc1ccccc1 (stereo not given)	?	25%	/	-19	?	2%
COc1ccccc1CN1C(=O)C(=O)N(Cc2cccc(C)c2)C1=O	0%	5%	0%	-1	-2%	5%
